Assay outcomes deposited in PubChem by Buhrlage Lab, Dana-Farber Cancer Institute and Novartis Institutes for BioMedical Research (Cambridge, Mass).
Shown are actives, neighbours in structure and some others; about 11% of the full set was active somewhere.
USP30 inh – blocks human USP30 ubiquitin-rhodamine cleavage; Q70CQ3; purified USP30, Ub-rhodamine cleavage fluorescence; inhibition, % at 25 µM; actives 5.3% (n = 47,000)
Target sequence (Q70CQ3 whole entry, looked up): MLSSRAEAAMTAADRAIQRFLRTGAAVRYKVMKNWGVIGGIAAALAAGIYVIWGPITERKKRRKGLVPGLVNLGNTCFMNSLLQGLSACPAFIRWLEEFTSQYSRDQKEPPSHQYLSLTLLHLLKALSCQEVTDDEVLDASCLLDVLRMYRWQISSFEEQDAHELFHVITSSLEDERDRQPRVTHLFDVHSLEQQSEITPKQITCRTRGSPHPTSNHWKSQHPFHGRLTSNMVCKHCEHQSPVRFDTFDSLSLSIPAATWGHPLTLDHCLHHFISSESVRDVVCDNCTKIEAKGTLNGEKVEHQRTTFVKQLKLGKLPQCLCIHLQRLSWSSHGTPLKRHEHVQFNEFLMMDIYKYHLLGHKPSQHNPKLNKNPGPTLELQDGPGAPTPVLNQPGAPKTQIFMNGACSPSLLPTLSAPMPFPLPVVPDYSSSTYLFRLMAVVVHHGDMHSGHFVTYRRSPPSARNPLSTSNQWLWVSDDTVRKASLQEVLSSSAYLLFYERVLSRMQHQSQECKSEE
USP28 block – human USP28 deubiquitinase inhibition. Q96RU2. purified USP28, Ub-rhodamine cleavage fluorescence, 30 min. inhibition, % at 25 µM. actives 3% (n = 47,000)
OTUD3 inh – inhibitors of human OTUD3 deubiquitinase; Q5T2D3; purified OTUD3, Ub-rhodamine fluorescence, 2 h; inhibition, % at 25 µM; actives 0.7% (n = 47,000)
USP17 inh – human USP17-like deubiquitinase inhibition; A8MUK1; purified USP17, Ub-rhodamine cleavage fluorescence, 3 h; inhibition, % at 50 µM; actives 6.5% (n = 47,000); AID 1645855
Active calls of the source: *; . = no result shown. Rule as the data show it: active = inhibition above about 30%; inactive = the rest.

SMILES | USP30 inh | USP28 block | OTUD3 inh | USP17 inh
CCOC(=O)C1C(=O)NC(c2ccccc2)=NC1c1ccc(C(F)(F)F)cc1 (centres undefined) | 41.0* | 13.5 | 6.7 | 20.9
COc1ccc(NC(=O)Cn2cc(C(=O)c3ccc(Cl)cc3)c(=O)c3cc(F)ccc32)cc1 | 39.1* | 19.2 | 15.3 | 31.1*
CCOc1ccc(C2=NCCNC3=C2C(c2ccccc2)N(c2ccccc2)C3=O)cc1 (centres undefined) | 53.7* | 19.6 | 22.5 | 7.4
COc1ccc(CN2CCc3oc(C)c(C(=O)NCc4cccnc4)c3C2)cc1 | -145.8 | -51.3 | -42.5 | -35.1
COc1ccc(CC(=O)Nc2cc(-c3ccccn3)no2)cc1 | -0.4 | -0.2 | -7.2 | -16.9
O=C(CCc1c[nH]c2ccccc12)OCC(=O)c1cc2c3c(c1)CC(=O)N3CCC2 | . | . | 0.3 | 62.2*
CCOC(=O)CCc1c(C)c2ccc(OCC(=O)c3ccc(-c4ccccc4)cc3)c(C)c2oc1=O | -6.8 | 1.0 | -0.9 | 13.7
O[C@H]1[C@H](O)[C@H](Oc2ccccc2)CC[C@H]1NCc1cccnc1 | 10.1 | 6.2 | 7.5 | 2.7
O=C1N(c2ccccc2)C2CS(=O)(=O)CC2N1c1ccc([N+](=O)[O-])cc1 (centres undefined) | . | . | 0.5 | 30.1*
COc1ccc(OC)c(C(=O)Nc2ccc3c(c2)NC(=O)C(C)O3)c1 (centres undefined) | -1.0 | 0.1 | -4.6 | 0.4
COc1ccc(CCNC(=O)c2cc(C3CC3)nc3c2cnn3C(C)C)cc1 | -5.6 | 67.7* | 3.4 | 15.6
COCCn1cnc2c1c(=O)n(CC(=O)NCc1ccccc1OC)c(=O)n2Cc1ccccc1 | 45.3* | 10.1 | 16.7 | 31.2*
COCCCn1c(SCC(=O)Nc2ccccc2C(=O)OC)nc2ccccc2c1=O | 69.7* | 25.1 | 14.5 | 42.4*
Cc1ccc(C2C3=C(NCCN=C3c3ccccc3)C(=O)N2c2ccccc2)cc1 (centres undefined) | 40.6* | 21.5 | 16.6 | -5.7
O=C(CSc1ccc2nnc(CCNS(=O)(=O)c3ccccc3)n2n1)N1CCCc2ccccc21 | 4.0 | -1.0 | -7.0 | -0.8
Cn1c(COc2cccc3cccnc23)nnc1SCC(=O)c1ccc(Cl)cc1Cl | -0.6 | 37.2* | -13.9 | 15.4
Cc1c(C(=O)CSc2ncnc3c2oc2ccccc23)c2ccccc2n1C | 16.1 | -0.3 | 9.9 | 21.1
CCn1cc(-c2nc(-c3ccccn3)no2)c(=O)c2cc(F)ccc21 | 23.3 | 14.4 | 13.0 | 58.0*
Cc1ccccc1NC(=O)NC(C)(C(F)(F)F)C(F)(F)F | 11.9 | 2.8 | 4.3 | 11.1
O=c1c(O)c(-c2ccc(O)c(O)c2)oc2cc(O)cc(O)c12 | 81.0* | 98.4* | 95.2* | 97.3*
CSCCC(NC(=O)c1cccs1)c1nnc2ccccn12 (centres undefined) | -0.6 | -0.3 | -2.8 | -1.3
CCOC(=O)Cc1cc(=O)n2[nH]c(C)c(-c3ccc(Cl)cc3)c2n1 | 8.0 | 0.7 | 0.8 | -8.0
CC(C)n1ccc(-c2cc(C(=O)NCCN3CCOCC3)c3ccccn23)n1 | -91.1 | -22.8 | -24.4 | -44.1
O=C(Cn1c(=O)[nH]c2c(-c3ccccc3)c[nH]c2c1=O)NCc1ccco1 | . | . | 0.7 | 44.9*
CCOC(=O)C1=C(C)Nc2nc(-c3ccccc3)nn2C1c1cccc([N+](=O)[O-])c1 (centres undefined) | -0.3 | -0.7 | -1.3 | 22.1
SMILES | USP30 inh | USP28 block | OTUD3 inh | USP17 inh
Cc1ccc(-n2nnc(C(=O)Nc3ccc(F)cc3)c2C)cc1C | 14.3 | 1.6 | -0.9 | 0.1
O=C(C1CCCC1)N1CCC(c2nc3c(nnn3Cc3cccc(Cl)c3)c(=O)[nH]2)CC1 | 25.6 | 15.3 | -4.0 | 7.4
O=c1c(-c2ccc(O)cc2)coc2cc(O)cc(O)c12 | -3.6 | -6.8 | -10.3 | -6.4
Cc1nn(C)cc1NC(=O)CN1[C@H](Cc2ccccc2)C[C@]2(C)NC(=O)CCC[C@H]12 | 11.0 | 10.0 | 11.6 | 11.2
CN(c1ccc(Oc2ccc(C(F)(F)F)cn2)cc1)S(=O)(=O)c1ccccc1 | -4.2 | 17.0 | 7.8 | 38.0*
O=c1[nH]c(=O)n(CCc2ccccc2)c2c1CN(Cc1ccccc1)CN2 | 6.7 | 0.1 | -1.6 | -2.7
COCCN1C[C@H]2CN(C)c3ccccc3[C@@H]2N(C(=O)COC)CCC1=O | -85.7 | -22.1 | -15.5 | -14.1
COc1cc(NC(=O)Cn2nc(C(C)C)c(-c3cc(C)no3)cc2=O)cc(OC)c1 | 32.0* | 38.2* | 11.9 | 30.7*
COc1ccc(NC(=O)CSc2nnc3n(-c4ccccc4)c(=O)c4c5c(sc4n23)CN(C)CC5)cc1 | -4.8 | 17.2 | -2.0 | -4.1
COCCNc1cc(-n2ccnc2C)n2nccc2n1 | -33.0 | -11.5 | -12.3 | .
COc1cc2c(oc(=O)c3cc(C)cc(OC)c32)c2c([C@@H]3OC(C)[C@@H](O)[C@@](C)(O)C3O)ccc(O)c12 (some centres undefined) | -51.4 | 14.5 | -4.3 | 78.9*
COc1ccc(Oc2nc(F)c(Cl)c3c2N(CC2CCCO2)CCS3(=O)=O)cc1 (centres undefined) | -51.3 | 16.9 | 5.7 | 33.1*
COc1cccc(-c2cc(C(=O)N3CCC4(CC3)OCCO4)[nH]n2)c1 | 13.7 | 1.4 | 5.4 | 4.4
